Screening results: PubChem BioAssay, National Center for Advancing Translational Sciences (NCATS)
The list is not random: actives were taken first. Their share in the collection is about 9%.
ALDH1A1 inh – blocks purified human ALDH1A1 activity. P00352. Purified ALDH1A1, NADH fluorescence, propionaldehyde substrate. Potency, µM (series often up to 75.3 µM), for the others: at the top dose activity, negative = inhibition, usual class: inhibitors. hit rate 7.3% among 220,000. AID 1030; active = well fitted inhibition curve with a large enough effect, not every such curve was filed as active; inconclusive = small, poorly fitted or top-dose-only effect, or another doubt; inactive = no such curve, though single readings can be large or run the other way;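 note: plate controls were no enzyme wells and a reference inhibitor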
Target sequence (P00352 whole entry, looked up): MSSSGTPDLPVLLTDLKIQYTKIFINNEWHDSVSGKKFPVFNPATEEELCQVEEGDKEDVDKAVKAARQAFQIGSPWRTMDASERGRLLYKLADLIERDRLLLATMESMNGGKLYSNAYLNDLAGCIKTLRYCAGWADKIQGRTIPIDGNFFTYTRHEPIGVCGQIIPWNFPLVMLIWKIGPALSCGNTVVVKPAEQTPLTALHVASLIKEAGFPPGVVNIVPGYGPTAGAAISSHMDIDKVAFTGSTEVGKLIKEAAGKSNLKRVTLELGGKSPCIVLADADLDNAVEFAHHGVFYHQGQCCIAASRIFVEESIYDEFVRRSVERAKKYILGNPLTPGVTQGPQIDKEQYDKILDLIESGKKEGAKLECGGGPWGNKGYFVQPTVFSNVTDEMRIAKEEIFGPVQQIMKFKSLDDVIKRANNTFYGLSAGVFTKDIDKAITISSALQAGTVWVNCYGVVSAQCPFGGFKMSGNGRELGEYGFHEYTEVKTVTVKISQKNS
Luc counter – counter-screen: inhibitors of Kinase-Glo firefly luciferase | Potency, µM (doses to about 38.3 µM), without a hit: top-dose activity change, negative = inhibition, usual class: inhibitors | Kinase-Glo luciferase, ATP luminescence, 8 min | Q27757 | hit rate 0.28% among 200,000 | AID 1379; note: nearly all actives have a fitted effect of over 60% in size
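Kinase-Glo luciferase light output from ATP and luciferin was measured with 10 uM ATP, within the enzyme's linear range. Buffer: 50 mM imidazole pH 7.2, 50 mM KCl, 7 mM MgCl2, 0.01% Tween 20, 0.05% BSA; luminescence read after 8 min at ambient temperature.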
Lamin A splicing – LMNA splicing modulation | Potency, µM (doses to about 46.1 µM), for inactives: at the highest dose ratio change, negative = inhibition, actives largely listed as inhibitors | HeLa LMNA splicing GFP/RFP minigene ratio, 48 h | hit rate 0.01% among 200,000 | AID 1487; active = well fitted inhibition curve with a large enough effect in the signal ratio, with a control signal flat, not every such curve was filed as active; inconclusive = small, poorly fitted or top-dose-only effect, or effect the other way, or a change in a side signal; the % refers to the signal ratio
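Read-out is the ratio of GFP to DsRed2 object intensity, acquired by 488 nm laser-scanning cytometry on HeLa lamin A-EGFP minigene reporter cells. Compound incubation 48 hrs at 37 °C in Opti-MEM with 2% FBS; DMSO 0.5% final.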
HPGD block – blocks human HPGD enzyme activity. P15428. purified HPGD, NADH fluorescence kinetic, PGE2 substrate. Potency, µM, inactives show at the top dose activity change, negative = inhibition, hits mostly inhibitors. hit rate 4.3% among 150,000. AID 894; active = well fitted inhibition curve with a large enough effect, not every such curve was filed as active; inconclusive = small, poorly fitted or top-dose-only effect, or another doubt; inactive = no such curve, though single readings can be large or run the other way
Target sequence (P15428 whole entry, looked up): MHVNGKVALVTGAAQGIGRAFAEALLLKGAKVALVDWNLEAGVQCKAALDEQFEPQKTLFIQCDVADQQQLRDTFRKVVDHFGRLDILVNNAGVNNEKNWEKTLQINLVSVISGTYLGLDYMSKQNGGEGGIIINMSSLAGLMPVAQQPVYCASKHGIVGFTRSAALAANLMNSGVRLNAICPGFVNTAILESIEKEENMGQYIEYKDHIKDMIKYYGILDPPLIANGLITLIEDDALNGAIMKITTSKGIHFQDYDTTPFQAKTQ
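20 nM HPGD preincubated 15 min at room temperature with compound in 50 mM Tris-HCl pH 8, 0.01% Tween 20. Started with 1 mM NAD+ and 30 uM prostaglandin E2; NADH fluorescence (360/450 nm) read 5 times over 30-s intervals, last minus first.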
IMPase Li cell – cell-permeable IMPase inhibitors with lithium potentiation | CHO-M1 cells, IP1 TR-FRET (IP-One), carbachol + lithium | Potency, µM (doses to about 59.4 µM), for the others: top-dose activity, negative = IMPase inhibition, actives largely listed as inhibitors | hit rate 0.35% among 210,000;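 note: IP1 builds up when IMPase is blocked and the TR-FRET signal falls; plate controls were basal vehicle for no effect and high inhibitor control for full effect; nearly all actives have a fitted effect of over 50% in size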
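Concentration–response in CHO-M1 cells, lithium-potentiated; 30 min at 37C. IP1 detected by competitive TR-FRET after 10 min lysis at RT. Hill-fitted AC50.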
An asterisk follows results filed as active; ? = inconclusive; . = no result given; [ ] = another dose, or the depositor's remark. Unless noted, calls come from the whole dose curve; as a rule, active = well fitted curve in the direction sought with a large enough effect; inconclusive = small, poorly fitted or top-dose-only effect, or another doubt; inactive = no such curve, though single readings can be large; an effect the other way counts as inactive or inconclusive. Unless noted, % is set by controls: 0 for no effect and ±100 for the full control effect; potency is the fitted concentration of half-maximal effect.

SMILES	ALDH1A1 inh	Luc counter	Lamin A splicing	HPGD block	IMPase Li cell
N/C(=N\OC(=O)c1ccc2c(c1)OCO2)c1cccnc1	0.0%	?	?	.	1.0%
CC(C)CNC(=O)c1ccc(Cl)c(Cl)c1	10.9%	1.3%	-2.0%	22.4µM*	7.6%[38.3 µM]
O/N=C(\c1ccc(Cl)cc1)c1cc2ccccc2o1	5.7%	2.2%	?	25.1µM*	22.6%[38.3 µM]
Cc1cc(-c2n[nH]c(=S)n2/N=C/C=C/c2ccccc2)n[nH]1	-6.3%	2.4%	-7.3%	15.8µM*	-1.0%
CC(=O)N1CCOc2cc(S(=O)(=O)N(C)Cc3ccccc3)c(Cl)cc21	.	.	7.0%[46 µM]	.	.
CC1=CS(=O)(=O)CC1Sc1nc2ccccc2[nH]1 (stereo not drawn)	8.1%	-2.3%	5.1%	-0.2%	3.2%
Cc1ccc(C)c(Cn2c(O)c(N=NC(=S)Nc3ccccc3F)c3ccccc32)c1	12.6µM*	-0.2%	.	.	1.1%
COc1cccc2cc(C(=O)N(Cc3ccccc3)CC3CCCO3)c(=O)oc12 (stereo not drawn)	-13.1%	2.8%	-8.1%	-17.8%	-0.9%
Cc1cccc(Nc2nnc(SCc3cc(=O)n4cc(C)ccc4n3)s2)c1	-9.3%	2.1%	3.4%	15.8µM*	10.0%
COc1ccc(C(=O)N2CCC3(CCCN(Cc4cc(C(F)(F)F)cc(C(F)(F)F)c4)C3)CC2)cc1	-4.3%	-6.1%	.	-3.6%	10.4%
Cc1nc(Nc2ccccc2)sc1-c1ccccc1	22.4µM*	.	?	.	.
N#CCCn1c(=O)c(-c2ccc(Cl)cc2)nc2cnc(Oc3ccccc3)nc21	?	.	7.3%	.	?
CCN(CC)S(=O)(=O)c1ccc(O)c(C(=O)OCC(=O)Nc2ccc(OC(F)(F)F)cc2)c1	?	3.0%	-36.0%[46 µM]	.	15.2%
CN(C)c1cccc(NC(=O)Cc2ccc(F)cc2)c1	14.1µM*	-1.5%	?	-8.7%	8.5%[38.3 µM]
Cc1cc(C)cc(-n2ccn(CC(=O)Nc3cc(C)ccc3C)c(=O)c2=O)c1	.	.	-0.1%[46 µM]	.	.
Cc1csc(SCC(=O)NC(=O)C2CCCCC2)n1	12.5%	-3.3%	-7.5%[46 µM]	.	-1.6%
Nn1c(Cc2cccc3ccccc23)nnc1SCCOc1ccc(F)cc1	9.0%	12.4%	-10.3%	?	-3.3%
CCOC(=O)c1c(NC(=S)Nc2ccccc2)sc2c1CC(C)(C)SC2	2.51µM*	-1.1%	-17.8%	?	-5.1%
Cc1ccccc1S(=O)(=O)O[C@@H]1NS(=O)(=O)c2ccccc21	17.5%[13.5 µM]	-0.4%[7.66 µM]	.	0.7%	-4.6%
COc1cc2c(cc1OC)CN(Cc1ccc(OC)c(C)c1OC)CC2	-7.9%	-1.7%	-12.6%	-1.8%	22.7%[38.3 µM]
CCCOc1ccc(C2NC(=S)NC(c3ccccc3)=C2C(=O)Nc2ccc(C)cc2)cc1OC (stereo not drawn)	0.355µM*	0.6%	-4.2%	-10.4%	-2.5%
CN(C)CCN(Cc1ccco1)S(=O)(=O)c1cc2c(cc1Cl)NC(=O)CO2	.	.	-2.8%[46 µM]	.	.
c1ccc(-c2nnc(CN3CCCc4ccccc43)o2)cc1	8.91µM*	0.0%	-4.1%	?	18.3%[38.3 µM]
COc1ccc(CCNC(=O)CC2SC(=NCCc3ccccc3)NC2=O)cc1OC (stereo not drawn)	14.1µM*	3.7%	4.9%	-1.0%	-1.4%
CC(C)(C)c1csc(N/N=C/c2cccnc2)n1	25.1µM*	0.5%	?	.	-0.5%
SMILES	ALDH1A1 inh	Luc counter	Lamin A splicing	HPGD block	IMPase Li cell
O=[N+]([O-])/C=C/c1cn(Cc2ccc(F)cc2)c2ccccc12	?	1.3%	?	-21.2%	32.0%[38.3 µM]
O=C(N/N=C/c1cccnc1)C1CC1(c1ccccc1)c1ccccc1 (stereo not drawn)	-2.3%	-2.6%	.	.	8.6%
Clc1ncnc2scc(C3COc4ccccc4O3)c12 (stereo not drawn)	17.8µM*	-1.9%	-18.0%	28.2µM*	20.1%
COC(=O)c1c(-c2ccccc2Cl)noc1/C=C/N(C)C	1.26µM*	1.5%	23.2%[46 µM]	.	12.0%
COC(=O)C1(C(=O)OC)CC2=CC(CC2=O)Cc2ccccc2[C@@H]1C[N+](=O)[O-] (stereo partly drawn)	9.5%	1.8%	.	-4.1%	0.9%
CCOC(=O)C1CCCN(C(=O)c2ccc(CNc3c(N4CCC(C)CC4)c(=O)c3=O)cc2)C1 (stereo not drawn)	?	2.2%	-8.9%	10µM*	26.0%[38.3 µM]
c1ccc(N2CCN(Cc3ccnc4ccccc34)CC2)cc1	15.8µM*	0.5%	?	-13.8%	31.9%[38.3 µM]
COC(=O)C(NC(=O)c1c(C)nn(C)c1Cl)c1ccccc1 (stereo not drawn)	1.8%	4.6%	?	.	-0.6%
O=C(CSc1nc2cc(Cl)ccc2s1)c1cc2ccccc2o1	28.2µM*	-5.5%	8.7%	?	24.9%[38.3 µM]
CC(=O)N1N=C(c2ccc(C)o2)CC1c1cccc(F)c1 (stereo not drawn)	14.1µM*	1.2%	-6.2%[46 µM]	.	1.7%
COc1ccc(OC2C=CC(c3ccccc3)OC2CO)cc1 (stereo not drawn)	10.4%[13.5 µM]	.	.	.	.
Cc1cccc(/C=C2\CCC(=C3SCCCS3)C2=O)c1	8.91µM*	?	0.9%	-28.5%	2.4%[38.3 µM]
CC(O)c1nc2ccccc2n1CC(=O)N1CCN(c2ccccc2)CC1 (stereo not drawn)	?	-2.0%	7.5%[46 µM]	.	6.8%
CCOC(=O)c1c(NC(=S)NCCc2ccccc2)sc2c1CC(C(C)C)OC2 (stereo not drawn)	25.1µM*	2.2%	?	-9.1%	-5.8%
Cc1ccc(Nc2c([N+](=O)[O-])c(=O)oc3ccccc23)cc1C	-14.1%	-5.8%	?	.	-2.0%
CCOC(=O)c1cc(-c2ccccc2)sc1NC(=O)CC	?	2.5%	?	?	-7.4%
COc1ccc(S(=O)(=O)Nc2nnc(C(C)(C)C)s2)cc1	10µM*	14.2%	5.9%	10µM*	-6.6%[38.3 µM]
Cc1ccc(-c2cc(C(=O)N3CCCC3)no2)cc1	?	-13.3%	24.4%	?	8.6%[38.3 µM]
Cc1cc([C@](C)(N)C(=O)O)ccc1P(=O)(O)O	-3.5%	-1.4%	.	-5.1%	6.8%
COc1ccc(CCNCC(=O)Nc2ccccc2C(F)(F)F)cc1	?	-1.5%	?	.	-2.3%
Cc1ccc(CCC(=O)Nc2nccs2)o1	?	-3.4%	12.5%	28.2µM*	-8.1%[38.3 µM]
Cc1ccc(NC(=O)CN2C(=O)S/C(=C/c3ccc(-c4cc(C(=O)O)ccc4C)o3)C2=O)cc1C	?	3.1%	-2.2%	31.6µM*	39.0%[38.3 µM]
O=C(CN(CC1CCCO1)C(=O)CNS(=O)(=O)c1ccccc1)NCc1ccco1 (stereo not drawn)	8.3%	-3.4%	.	.	-1.8%
COc1ccc(NC(=O)C2CCN(c3nnnn3-c3ccccc3)CC2)cc1	12.6µM*	-3.5%	-9.4%	-8.0%	2.5%[38.3 µM]
O=C(CNCc1ccccc1Cl)Nc1ccc2c(c1)OCCO2	12.6µM*	.	.	.	.
O=C1N/C(=C/c2cccn2-c2ccc(F)cc2)C(=O)N1Cc1ccccc1	15.8µM*	-0.6%	-8.0%	-17.4%	-3.7%[38.3 µM]
COC(=O)C1=C(C)OC(N)=C(C#N)C1c1cc(C)sc1C (stereo not drawn)	?	3.7%	5.5%	28.2µM*	44.7%[38.3 µM]
